Screening results as filed in PubChem.
D3 antag = blocks the human D3 dopamine receptor | D3R cells, DiscoveRx beta-arrestin luminescence, antagonist mode; stronger effect = lower value | max response, negative = inhibition, % | actives 2.5% (n = 360,000) | AID 652054; in the data active = max response below about -50%; inconclusive = no clear call, values can overlap the other calls; note: % is set by controls: 0 for no effect and ±100 for the full control effect
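Cells plated overnight at 1500 cells/well, then exposed to library compounds with dopamine controls for 90 minutes at 37 degrees C. DiscoveRx reagent added for 30–60 minutes at room temperature; luminescence read, quantitative HTS format.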
DRD3 agonist = D3 dopamine receptor (human) agonism | P35462 | actives 0.58% (n = 410,000) | AID 652048 | max activation, % | D3R DiscoveRx beta-arrestin cells, luminescence, 90 min; in the data active = max activation above about 30%; note: 0% is about no effect
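Agonist-mode cell screen: cells plated at 1500/well and incubated overnight at 37 °C, then exposed to library compounds for 90 min at 37 °C. Detection reagent was added for 30–60 min at room temperature, and luminescence was read.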
mIDH1 inhibitor = human IDH1 R132H inhibition; O75874; IDH1-R132H enzyme, NADPH consumption, diaphorase/resazurin fluorescence; Potency, µM (doses to about 76.6 µM), inactives show top-dose activity change, negative = inhibition, actives largely listed as inhibitors; actives 0.093% (n = 390,000); AID 602179; note: potency is the fitted concentration of half-maximal effect; % is set by controls: 0 for no effect and ±100 for the full control effect; nearly all actives have a fitted effect of over 65% in size
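IDH1-R132H (0.5 ug/mL dispensed) in pH 7.5 Tris buffer was preincubated 30 min with compound, then given a substrate mix of 0.016 mM NADPH and 2 mM alpha-KG for 80 min at room temperature; remaining NADPH was read by diaphorase/resazurin fluorescence.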
Integrin act MD = integrin-mediated muscular dystrophy alleviation activation. alpha7betagal myoblasts, beta-gal FDG fluorescence, 48 h. Potency, µM (highest dose often 38.3 µM), for inactives: at the top dose activation, actives largely listed as activators. actives 0.064% (n = 350,000). AID 624291;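 note: potency is the fitted concentration of half-maximal effect; 100% = response of the positive control SU9516; nearly all actives have a fitted effect of over 60% in size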
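Alpha7betagal+/- myoblasts (passage 13) were plated 16-24 hr, then exposed to compounds (1:260 dilution of DMSO stock) for 48 hours at 37C. After MPER lysis, β-galactosidase reporter activity was read as FDG fluorescence (ex 480/em 540) after 30 minutes.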
B2AR arrestin = recruits beta-arrestin to the human beta2-adrenergic receptor. P07550. beta-arrestin recruitment to beta2AR, cell-based reporter. Potency, µM (titrated, usually from 46.1 µM), inactives show at the top dose activation, usual class: activators. actives 0.02% (n = 330,000). AID 492947;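 note: potency is the fitted concentration of half-maximal effect; 0% = DMSO controls and full agonism = EC100 isoproterenol or metaproterenol; nearly all actives have a fitted effect of over 65% in size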
Target sequence (P07550 whole entry, looked up): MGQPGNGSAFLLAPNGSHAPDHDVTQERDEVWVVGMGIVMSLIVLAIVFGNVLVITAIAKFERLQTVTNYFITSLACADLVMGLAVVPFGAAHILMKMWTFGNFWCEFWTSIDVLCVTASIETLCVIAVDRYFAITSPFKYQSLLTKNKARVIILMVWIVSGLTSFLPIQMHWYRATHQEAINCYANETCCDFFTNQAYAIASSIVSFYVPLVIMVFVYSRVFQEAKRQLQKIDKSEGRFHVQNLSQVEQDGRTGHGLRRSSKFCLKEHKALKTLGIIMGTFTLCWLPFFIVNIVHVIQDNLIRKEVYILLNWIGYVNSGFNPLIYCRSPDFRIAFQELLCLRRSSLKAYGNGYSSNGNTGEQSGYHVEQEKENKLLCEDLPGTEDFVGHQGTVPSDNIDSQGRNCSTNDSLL
* marks the source's active call; other numbers are inactive results; ? = inconclusive; · = no result shown; [ ] = remark or other dose. Only some compounds are listed: those with a hit (about 2.9% of all), similar ones and a draw of the others. Unless noted, calls come from the whole dose curve; as a rule, active = well fitted curve in the direction sought with a large enough effect; inconclusive = small, poorly fitted or top-dose-only effect, or another doubt; inactive = no such curve, though single readings can be large; an effect the other way counts as inactive or inconclusive.

SMILES | D3 antag | DRD3 agonist | mIDH1 inhibitor | Integrin act MD | B2AR arrestin
Cc1nc(-c2ccccc2)sc1-c1ccc(SCC(=O)NCc2ccccc2Cl)nn1 | · | 4.8 | -4.7% | · | ·
Cc1[nH]c2ccc(Br)cc2c(=O)c1CN1CCOCC1 | -70.1* | -0.5 | -0.4% | 0.1% | -0.9%
COc1ccc(-c2noc(CCC(=O)N3CCN(c4cccc(F)c4)CC3)n2)cc1 | 100.0 | 34.3* | -15.5% | 10.1% | -0.3%
Cc1cccc(NC(=S)NC2CCSc3ccccc32)c1 (configuration not stated) | -16.1 | 4.8 | -5.6% | -34.5% | 0.0%
Cc1cc2c(c(=O)n1-c1ccccc1)C1O[C@](c3ccsc3)(Cc3ccccc31)O2 | · | · | · | · | -0.4%[9.22 µM]
CCNC(=O)/C(C#N)=C/c1c(N2CCOCC2)nc2ccccn2c1=O | 17.6 | -0.3 | 4.3% | -1.9% | 0.4%
CCN(CC)c1cc(C)c2cc(NC(=O)/C=C/c3ccccc3Cl)ccc2n1 | · | -1.4 | -1.6% | · | ·
CCCNC(=O)C1(C)CCN(Cc2cc(C(F)(F)F)ccc2Cl)C1 (configuration not stated) | -57.1* | -14.0 | · | · | ·
CCCNC(=O)NS(=O)(=O)c1cnccc1Sc1ccc(Cl)cc1 | 0.0 | -4.8 | -1.9% | 0.7% | 0.1%
CCCCN(CC)CCCNC(=O)c1c(C)oc2ncnc(N3CCOCC3)c12 | · | 60.0* | -2.0% | · | ·
O=C(CN1C(=O)c2ccccc2S1(=O)=O)Nc1ncc(Cl)cc1Cl | ? | -3.0 | -2.7% | -11.4% | -0.2%
O=C(NC1CCN(Cc2ccc(F)cc2)CC1)c1ccccc1 | -72.4* | -48.7 | 19.0% | -14.3% | -0.6%
CCOC(=O)CC(NCc1ccc(OC)c(OCC)c1)c1ccc(C)cc1 (configuration not stated) | -51.5* | -14.4 | 4.1% | 13.3% | 0.1%
Cc1ccc(C(=O)O)cc1N1CCCC1=O | -50.8* | -4.9 | 4.8% | -2.5% | -0.2%
COc1ccc2oc(C(=O)OC/C(O)=C(\C#N)c3nc4ccccc4[nH]3)c(C)c2c1 | -21.3 | 4.0 | -0.2% | 3.8% | -0.5%
CC[C@@H](C)[C@H](N)C(=O)O | · | -6.1 | · | · | ·
CC(C)CNC(=O)C1(C)CCCN1C(=O)C(C)(C)Oc1ccc(Cl)cc1 (configuration not stated) | -100.4* | -21.3 | · | · | ·
O=c1cc(CN2CCN(Cc3ccccc3)CC2)c2ccc(O)cc2o1 | 6.4 | -12.3 | -2.9% | -3.1% | -0.3%
COc1cccc(NC(=O)CSc2nc(C)c(Cc3ccccc3)c(=O)[nH]2)c1 | · | 8.9 | · | · | ·
CC1CCN(CC(=O)Nc2ccc(S(=O)(=O)N3CCCC(C)C3)cc2)CC1 (configuration not stated) | -7.1 | -18.4 | -4.4% | -38.0% | 0.4%
CCOC(=O)CCCCNCc1ccccc1 | -69.9* | -17.4 | 11.8% | 9.5% | 0.3%
CCCCCn1c(CN2CCN(c3cc(Cl)ccc3C)CC2)nc2c1c(=O)[nH]c(=O)n2C | 17.7 | 86.8* | 0.5% | 0.0% | 0.5%
O=C(/C=C/c1ccccc1)CCN1CCCCC1 | -87.7* | -20.9 | 4.8% | -71.7% | ·
CC(C)(C)C1CCc2c(sc(NC(=O)CSc3ncn[nH]3)c2C#N)C1 (configuration not stated) | 21.2 | 35.6* | 12.2% | -51.6% | 2.0%
COc1ccc(-c2ccc3oc(-c4ccc(OC)cc4)c(C#CCO)c3c2)cc1 | 111.4 | 57.6* | -10.0% | -18.3% | ·
SMILES | D3 antag | DRD3 agonist | mIDH1 inhibitor | Integrin act MD | B2AR arrestin
COCCCNCCCCOc1cccc(Br)c1 | -61.0* | -5.4 | 3.5% | -53.6% | 4.0%
COc1cc(C(=O)NC2CCN(Cc3ccccc3)CC2)cc(Cl)c1OC | -99.0* | -19.1 | -0.8% | -23.3% | 0.4%
O=C(c1ccc2c(c1)OCO2)C1CCCN(Cc2ccc(OC(F)F)cc2)C1 (configuration not stated) | -76.3* | -3.2 | 1.6% | -24.9% | 0.0%
Cc1cc(C)c(NC(=O)Cn2c(=O)oc3cc(S(=O)(=O)N4CCCCCC4)ccc32)c(C)c1 | · | -10.3 | · | · | ·
Cc1ccccc1C(=O)NC1CC2CCCC(C1)N2Cc1ccc(Cl)cc1 (configuration not stated) | -96.9* | -18.7 | -2.4% | ? | -0.3%
Cc1ccc(NC(=O)Cn2cc3c(n2)CCCCC3)cc1 | · | -16.0 | 10.2% | · | ·
CC(CN1CCCCC1)OC(=O)Cc1ccc(Cl)cc1 (configuration not stated) | -58.3* | 2.9 | -5.1% | -2.1% | 0.2%
CS/C(N)=N/N=C/c1cc(C)ccc1O | -8.0 | 11.2 | -8.0% | 2.9% | ?
Cc1ccc([N+](=O)[O-])c(OCCN2CCCCCC2)c1 | -90.1* | -14.5 | -10.0% | -5.8% | -1.4%
CC(C)(C)OC(=O)N1CCC(NC(=O)c2nc[nH]c2C(=O)N2CCN(C(=O)OC(C)(C)C)CC2)CC1 | 6.2 | 6.8 | 6.4% | 14.9% | -0.9%
COc1ccc(NC(=O)Cn2c(=O)n(Cc3ccco3)c(=O)c3oc4ccccc4c32)cc1Cl | · | -23.4 | -2.6% | · | ·
COc1cccc(CN2CCN(CCCc3ccccc3)C(CCO)C2)c1OC (configuration not stated) | -20.1 | -20.7 | 20.1% | -5.6% | 0.2%
CCOc1cc(/C=C(\C#N)C(=O)Nc2ccc(C)cc2)ccc1OCc1cc(=O)n2nc(CC)sc2n1 | · | 48.0* | 11.3% | · | ·
CNCCCOc1cccc(Oc2ccccc2)c1 | ? | -16.3 | -11.1% | -35.2% | -1.1%
CCN(CC)CCn1c(=N)n(CC(=O)c2ccc(Br)s2)c2ccccc21 | -73.2* | -24.3 | 5.9% | -68.4% | -0.6%
O=[N+]([O-])c1ccc(O)c(/C=N/n2cnnc2)c1 | -83.0* | -11.5 | 4.3% | -0.1% | 0.4%
CCc1cccc(NC(=O)CSc2ncc3c(n2)-c2ccc(Cl)cc2N(Cc2ccccc2)S3(=O)=O)c1 | · | -12.0 | 7.0% | · | ·
Cc1cc(Nc2cccc(C(F)(F)F)c2)nc2ccc(NC(=O)Cc3ccc(Cl)cc3)cc12 | · | 1.5 | -9.7% | · | ·
CC(C)CCNC(=O)CCCN1C(=O)c2ccccc2Sc2ncccc21 | · | 7.8 | -6.2% | · | ·
COc1ccc(C(=O)OCC(=O)N2CCCC2=O)c(OC)c1 | -55.5* | 1.9 | -11.3% | -0.6% | -0.3%
O=C(NCc1ccccc1Cl)c1ccc(CS(=O)(=O)c2ccc(Br)cc2)o1 | · | -19.9 | -23.1% | · | ·
O=C(NC(c1ccccc1)c1ccc2ccccc2n1)C1CCN(CCOc2ccc(Cl)cc2Cl)CC1 (configuration not stated) | -21.5 | -8.4 | · | · | ·
FC(F)(F)c1ccnc(N2CCN(Cc3cnc(-c4ccccc4)[nH]3)CC2)c1 | -77.5* | -17.7 | 3.1% | 1.8% | 3.3%
O=C(NCCCN1CCC(Cc2ccccc2)CC1)c1ccc(CS(=O)c2ccccc2Cl)o1 (configuration not stated) | -108.3* | -4.6 | -12.6% | -60.9% | ·
